Screening data (PubChem)
N-glyco inh: increase of ERlucT glycosylation luciferase signal, primary screen, N-linked glycosylation inhibitor project, D54 ERlucT cells, luminescence, set 2; 0.23% of 360,000 active; D54 ERlucT glycosylation luciferase reporter, 24 h; percent of 100 nM tunicamycin response; reporter increase, % at 12.5 µM;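 active means mean luciferase reporter signal, scaled so untreated is 0 and the glycosylation-blocking control 100, at or above a set limit in every replicate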;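 further: luciferase carries N-glycosylation sites so blocking glycosylation raises the light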
PglD inh: C. jejuni PglD acetyltransferase inhibitors, primary screen, biochemical, DTNB colorimetric, single point | UDP-N-acetylbacillosamine N-acetyltransferase PglD (Campylobacter jejuni) | purified PglD enzyme, DTNB colorimetric CoA detection | inhibition, % at 12.5 µM | 0.098% of 360,000 active; in the data active means inhibition above about 16%, passing the limit was not always enough
DENV2 CPE: inhibitors of DENV2 cytopathic effect, primary screen, cell-based, plate reader, single concentration; AID 651640, 2012; CPE inhibition, % at 9.99 µM; DENV2-infected cells, cytopathic effect rescue; 1.7% of 350,000 active; in the data active means CPE inhibition above about 20%, passing the limit was not always enough; tested in BHK-21 cells
Rtt109 HAT inh: inhibitors of C. albicans Rtt109/Vps75 HAT, primary screen, biochemical, ThioGlo CoA-SH fluorescence, plate reader; inhibition, % at 34.9 µM; AID 540336, 2011; 0.16% of 330,000 active; Histone acetyltransferase RTT109 (Candida albicans (strain SC5314 / ATCC MYA-2876)), …; purified Rtt109/Vps75, 4 h;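 active means inhibition of at least 50% in every replicate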
Target sequence (Q5AAJ8 whole entry, looked up): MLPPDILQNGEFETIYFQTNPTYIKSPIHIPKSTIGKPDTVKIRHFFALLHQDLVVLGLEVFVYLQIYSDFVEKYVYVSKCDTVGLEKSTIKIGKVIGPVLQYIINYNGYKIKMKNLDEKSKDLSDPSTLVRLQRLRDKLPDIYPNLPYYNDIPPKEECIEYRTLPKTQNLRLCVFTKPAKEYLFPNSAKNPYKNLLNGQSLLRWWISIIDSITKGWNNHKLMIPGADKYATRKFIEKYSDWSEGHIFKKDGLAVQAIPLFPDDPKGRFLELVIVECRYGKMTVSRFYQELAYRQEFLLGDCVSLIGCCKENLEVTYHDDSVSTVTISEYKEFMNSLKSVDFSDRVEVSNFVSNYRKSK
Each line names hits and unclear results; the compound was inactive in the other large screens. This is one part of a sample in which hits are shown more often than they occur.

O=C(Nc1cc(F)ccc1F)N1C[C@@H]2[C@H](c3ccccc31)[C@H](CO)N2Cc1cccnc1	none (no result: N-glyco inh, Rtt109 HAT inh)
CNC[C@@H]1Oc2ccc(NS(=O)(=O)c3ccc(Cl)cc3)cc2CC(=O)N([C@@H](C)CO)C[C@@H]1C	DENV2 CPE 41 (no result: N-glyco inh, Rtt109 HAT inh)
COCC#Cc1cnc2c(c1)C(=O)N([C@@H](C)CO)C[C@H](C)[C@@H](CN(C)C(=O)C1CCC1)O2	PglD inh 20.2 (no result: N-glyco inh, Rtt109 HAT inh)
Cc1cccc(NC(=O)c2cccc(S(=O)(=O)N(C)C3CCCCC3)c2)n1	DENV2 CPE 21 (no result: Rtt109 HAT inh)
C/C(=N\NC(=O)c1ccccc1O)c1cccc(NC(=O)c2ccccc2)c1	none
COc1ccc2c3c([nH]c2c1)[C@@H](CO)N(Cc1ccncc1)CC31CCN(C(=O)c2cccnc2)CC1	none (no result: N-glyco inh, PglD inh, Rtt109 HAT inh)
O=C(c1ccccn1)N1CC[C@@H]2[C@@H](CO)Nc3ccc(-c4ccccc4F)cc3[C@@H]21	DENV2 CPE 21 (no result: N-glyco inh, Rtt109 HAT inh)
O=[N+]([O-])c1ccc(C[n+]2cccc(O)c2)cc1	DENV2 CPE 67
O=C(NCC[C@@H]1CC[C@H](NS(=O)(=O)Cc2ccccc2)[C@@H](CO)O1)C1CCCC1	none (no result: N-glyco inh, Rtt109 HAT inh)
CCCc1ccc(OCC(O)CN2CCN(c3ccccc3)CC2)cc1 (centres undefined)	none
COCCNC(=O)C1CCCN(C(=O)c2cc(C)nn2C(C)(C)C)CC1 (centres undefined)	DENV2 CPE 21.3 (no result: Rtt109 HAT inh)
CO[C@@H]1CN(C)C(=O)c2cc(NS(C)(=O)=O)ccc2OC[C@@H](C)N(C(=O)NC(C)C)C[C@H]1C	none (no result: N-glyco inh, DENV2 CPE, Rtt109 HAT inh)
C[C@@H]1CN([C@@H](C)CO)C(=O)c2cc(NC(=O)Nc3cccc4ccccc34)ccc2O[C@@H](C)CCCCO[C@@H]1CN(C)CC1CCCCC1	none (no result: N-glyco inh, Rtt109 HAT inh)
C[C@H]1CN([C@@H](C)CO)S(=O)(=O)c2ccc(C#CCN(C)C)cc2O[C@@H]1CN(C)Cc1ccccc1	none (no result: N-glyco inh, Rtt109 HAT inh)
CC(C)CC#Cc1ccc2c(c1)O[C@H](CN(C)C(=O)Nc1ccccc1F)[C@H](C)CN([C@H](C)CO)S2(=O)=O	DENV2 CPE 32.3 (no result: N-glyco inh, Rtt109 HAT inh)
CC(C)(C)S(=O)N1Cc2cc(C(=O)NCc3ccc4c(c3)OCO4)nc(-c3cccc(-c4cc5ccccc5o4)c3)c2[C@H]1CCO (some centres undefined)	none (no result: N-glyco inh, PglD inh, Rtt109 HAT inh)
O=C(NC1CCC1)[C@@H]1[C@@H](CO)[C@@H]2Cn3c(ccc(C4=CCCCC4)c3=O)[C@@H]2N1C(=O)C1CCOCC1	DENV2 CPE 56 (no result: N-glyco inh, Rtt109 HAT inh)
O=C1/C(=C\c2ccc(Cl)cc2)CCC1CNc1ccc(Cl)cc1 (centres undefined)	DENV2 CPE 63 (no result: PglD inh)
CC=Cc1ccc2n(c1=O)C[C@@H]1[C@@H](CO)[C@H](C(=O)NC3CCC3)N(CCC)[C@H]21 (mixture of isomers)	none (no result: N-glyco inh, PglD inh, Rtt109 HAT inh)
O=C(c1cccc(F)c1)N1CC[C@@H]2[C@H](CO)Nc3ccc(-c4ccc(F)cc4)cc3[C@@H]21	none (no result: N-glyco inh, Rtt109 HAT inh)
CCOc1ccc(NN=C(C(=O)OC)C(=O)OC)c([N+](=O)[O-])c1	DENV2 CPE 37.0
C[C@H]1CN([C@@H](C)CO)S(=O)(=O)c2ccc(C#CC3CCCC3)cc2O[C@H]1CN(C)C	DENV2 CPE 32.0 (no result: N-glyco inh, Rtt109 HAT inh)
O=C(N/N=C/c1ccc(Cl)cc1)c1sccc1OCc1ccc(F)cc1	N-glyco inh 33.1 (no result: PglD inh, DENV2 CPE)
COc1cc(OC)cc(C(=O)NCCC(c2ccccc2)c2ccccc2)c1	DENV2 CPE 45
CCOC(=O)c1c(N2C(=O)CC(Sc3ccccc3C(=O)O)C2=O)sc2c1CCCC2 (centres undefined)	Rtt109 HAT inh 88.3 (no result: PglD inh)
O=C(c1ccc2c(c1)OCO2)N1CC(=O)N2[C@H](C1)[C@H](c1ccc(C#Cc3ccccc3)cc1)[C@@H]2CO	DENV2 CPE 50 (no result: N-glyco inh, PglD inh, Rtt109 HAT inh)
CN(C(=O)COC(=O)c1ccc(S(=O)(=O)N2CCOCC2)cc1)c1ccccc1	DENV2 CPE 81
CCOC(=O)C1=C(C)N(CCCCCC(=O)O)C(=O)NC1c1ccccc1OC(=O)c1cccs1 (centres undefined)	DENV2 CPE 47.4 (no result: N-glyco inh, PglD inh, Rtt109 HAT inh)
